# Laboratory results: the supplement of paper PMC9801561
# ± gives the standard deviation of the averaged measurements.
# Key:
# [1] = tested on: Escherichia coli Nissle 1917; experiment: area under OmniLog respiration curve over 48 h (OmniLog units x h); higher = more growth / nutrient utilisation; extreme values may be limits of the assay; conditions: incubation: 48 h, 37 °C
# [2] = tested on: Escherichia coli Nissle 1917; experiment: DuctApe activity index of respiration/growth curve (0 no growth to 9 maximum) (index 0-9); higher = more growth / nutrient utilisation, active = 3 or more; extreme values may be limits of the assay; conditions: incubation: 48 h, 37 °C
# [3] = nutrient role: C-Source, amino acid
# [4] = nutrient role: sole nitrogen source (pyruvate carbon)
# [5] = nutrient role: C-Source, carbohydrate
# [6] = nutrient role: sole phosphorus source (pyruvate carbon)
# [7] = nutrient role: sole sulfur source (pyruvate carbon)
# [8] = nutrient role: C-Source, carboxylic acid
# [9] = nutrient role: C-Source, alcohol
# 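Wherever DuctApe activity index of respiration/growth curve (0 no growth to 9 maximum) is given: biolog PM4 phosphorus and sulfur plates, tetrazolium violet dye reduction read in the OmniLog every 15 min, kinetic curves scored by DuctApe, each plate run in triplicate.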
smiles,measurement,setting,value
N[C@@H](CO)C(=O)O [L-Serine],area under OmniLog respiration curve,[1]; [3],8500 ± 700
same,area under OmniLog respiration curve,[1]; [4],7360 ± 1300
same,DuctApe activity index,[2]; [3],8.67 (active)
same,DuctApe activity index,[2]; [4],8 (active)
N[C@H](CC(=O)O)C(=O)O [D-Aspartic acid],area under OmniLog respiration curve,[1]; [3],48 ± 53
same,area under OmniLog respiration curve,[1]; [4],4.72
same,DuctApe activity index,[2]; [3],0.667 (inactive)
same,DuctApe activity index,[2]; [4],0 (inactive)
CC(=O)N[C@H]1C(O)O[C@H](CO)[C@H](O)[C@@H]1O (stereo partly drawn) [N-Acetyl-D-Galactosamine],area under OmniLog respiration curve,[1]; [5],8120 ± 580
same,area under OmniLog respiration curve,[1]; [4],992 ± 1000
same,DuctApe activity index,[2]; [5],8 (active)
same,DuctApe activity index,[2]; [4],2.33 (inactive)
C[C@H](N)C(=O)O [L-Alanine],area under OmniLog respiration curve,[1]; [3],8160 ± 580
same,area under OmniLog respiration curve,[1]; [4],7330 ± 1200
same,DuctApe activity index,[2]; [3],8 (active)
same,DuctApe activity index,[2]; [4],8 (active)
O=P(O)(O)O[C@H]1O[C@H](CO)[C@@H](O)[C@H](O)[C@H]1O [D-Glucose-1-Phosphate],area under OmniLog respiration curve,[1]; [5],8850 ± 750
same,area under OmniLog respiration curve,[1]; [6],8060 ± 560
same,DuctApe activity index,[2]; [5],8.67 (active)
same,DuctApe activity index,[2]; [6],8.33 (active)
CC(C)[C@H](N)C(=O)O [L-Valine],area under OmniLog respiration curve,[1]; [3],5.38 ± 1.1
same,area under OmniLog respiration curve,[1]; [4],2650 ± 990
same,DuctApe activity index,[2]; [3],0 (inactive)
same,DuctApe activity index,[2]; [4],4 (active)
CC[C@H](C)[C@H](N)C(=O)O [L-Isoleucine],area under OmniLog respiration curve,[1]; [3],11.5 ± 6.6
same,area under OmniLog respiration curve,[1]; [4],64.6 ± 81
same,DuctApe activity index,[2]; [3],0 (inactive)
same,DuctApe activity index,[2]; [4],1 (inactive)
N=C(N)NCCC[C@H](N)C(=O)O [L-Arginine],area under OmniLog respiration curve,[1]; [3],4.72
same,area under OmniLog respiration curve,[1]; [4],7500 ± 1400
same,DuctApe activity index,[2]; [3],0 (inactive)
same,DuctApe activity index,[2]; [4],8 (active)
N[C@@H](Cc1ccccc1)C(=O)O [L-Phenylalanine],area under OmniLog respiration curve,[1]; [3],8.61 ± 5.9
same,area under OmniLog respiration curve,[1]; [4],4290 ± 1100
same,DuctApe activity index,[2]; [3],0 (inactive)
same,DuctApe activity index,[2]; [4],6 (active)
CC(=O)N[C@@H](CCC(=O)O)C(=O)O [N-Acetyl-L-Glutamic acid],area under OmniLog respiration curve,[1]; [3],4.72
same,area under OmniLog respiration curve,[1]; [4],4.72
same,DuctApe activity index,[2]; [3],0 (inactive)
same,DuctApe activity index,[2]; [4],0 (inactive)
O=C(O)CP(=O)(O)O [Phosphono Acetic acid],area under OmniLog respiration curve,[1]; [6],143 ± 120
same,DuctApe activity index,[2]; [6],1.33 (inactive)
OCC1OC(O)(CO)C(O)C1O [D-Fructose],area under OmniLog respiration curve,[1]; [5],8740 ± 720
same,DuctApe activity index,[2]; [5],8.67 (active)
NCCS(=O)(=O)O [Taurine],area under OmniLog respiration curve,[1]; [7],7830 ± 160
same,DuctApe activity index,[2]; [7],8 (active)
NC(N)=O,area under OmniLog respiration curve,[1]; [4],4.72
same,DuctApe activity index,[2]; [4],0 (inactive)
O=P(O)(O)OC[C@H](O)CO (racemic) [DL-a-Glycerol Phosphate],area under OmniLog respiration curve,[1]; [5],7910 ± 780
same,area under OmniLog respiration curve,[1]; [6],9010 ± 860
same,DuctApe activity index,[2]; [5],7.67 (active)
same,DuctApe activity index,[2]; [6],8.67 (active)
O=c1ccn([C@@H]2O[C@H](CO)[C@@H](OP(=O)(O)O)[C@H]2O)c(=O)[nH]1 [Uridine 3`-Monophosphate],area under OmniLog respiration curve,[1]; [6],9010 ± 750
same,DuctApe activity index,[2]; [6],8.67 (active)
NC(N)=S [Thiourea],area under OmniLog respiration curve,[1]; [7],4830 ± 410
same,DuctApe activity index,[2]; [7],6.33 (active)
C=C(CC(=O)O)C(=O)O [Itaconic acid],area under OmniLog respiration curve,[1]; [8],4.72
same,DuctApe activity index,[2]; [8],0 (inactive)
"CC(O)C(C)O (stereo not drawn) [2,3-Butanediol]",area under OmniLog respiration curve,[1]; [9],20.2 ± 16
same,DuctApe activity index,[2]; [9],0 (inactive)
O=C(O)CC(O)(CC(=O)O)C(=O)O [Citric acid],area under OmniLog respiration curve,[1]; [8],31.1 ± 32
same,DuctApe activity index,[2]; [8],0 (inactive)
Nc1ccn([C@@H]2O[C@H](CO)[C@@H](OP(=O)(O)O)[C@H]2O)c(=O)n1 [Cytidine 3`-Monophosphate],area under OmniLog respiration curve,[1]; [6],4.72
same,DuctApe activity index,[2]; [6],0 (inactive)
Nc1ncnc2c1ncn2[C@@H]1O[C@H](CO)[C@@H](O)[C@H]1O [Adenosine],area under OmniLog respiration curve,[1]; [5],9110 ± 480
same,area under OmniLog respiration curve,[1]; [4],6810 ± 990
same,DuctApe activity index,[2]; [5],8.67 (active)
same,DuctApe activity index,[2]; [4],7.33 (active)
CC(C)C[C@H](N)C(=O)O [L-Leucine],area under OmniLog respiration curve,[1]; [3],15.5 ± 9.5
same,area under OmniLog respiration curve,[1]; [4],804 ± 870
same,DuctApe activity index,[2]; [3],0 (inactive)
same,DuctApe activity index,[2]; [4],1.33 (inactive)
OCC(O)CO [Glycerol],area under OmniLog respiration curve,[1]; [5],7310 ± 730
same,DuctApe activity index,[2]; [5],7.67 (active)
O=C(O)[C@H](O)[C@@H](O)[C@H](O)[C@H](O)CO [D-Gluconic acid],area under OmniLog respiration curve,[1]; [8],10300 ± 700
same,DuctApe activity index,[2]; [8],9 (active)
CCC(C)N (stereo not drawn) [sec-Butylamine],area under OmniLog respiration curve,"[1]; nutrient role: C-Source, amine",5.72 ± 1.7
same,DuctApe activity index,"[2]; nutrient role: C-Source, amine",0 (inactive)
OC[C@H]1O[C@@H](n2cnc3c(O)nc(O)nc32)[C@H](O)[C@@H]1O [Xanthosine],area under OmniLog respiration curve,[1]; [4],2070 ± 1300
same,DuctApe activity index,[2]; [4],4 (active)
CC(C)[C@@H](N)C(=O)O [D-Valine],area under OmniLog respiration curve,[1]; [4],469 ± 470
same,DuctApe activity index,[2]; [4],0.667 (inactive)
O=C1CC[C@@H](C(=O)O)N1 [L-Pyroglutamic acid],area under OmniLog respiration curve,[1]; [3],6.07 ± 1.2
same,area under OmniLog respiration curve,[1]; [4],4.72
same,DuctApe activity index,[2]; [3],0 (inactive)
same,DuctApe activity index,[2]; [4],0 (inactive)
O=C(O)CCCCCCCCC(=O)O [Sebacic acid],area under OmniLog respiration curve,[1]; [8],4.72
same,DuctApe activity index,[2]; [8],0 (inactive)
C/C=C/C=C/C(=O)O [Sorbic acid],area under OmniLog respiration curve,[1]; [8],7.09 ± 4.1
same,DuctApe activity index,[2]; [8],0 (inactive)
C[S+]([O-])CC[C@H](N)C(=O)O (stereo partly drawn) [L-Methionine Sulfoxide],area under OmniLog respiration curve,[1]; [7],5350 ± 130
same,DuctApe activity index,[2]; [7],7 (active)
CC(=O)CC(=O)O [Acetoacetic acid],area under OmniLog respiration curve,[1]; [8],784 ± 630
same,DuctApe activity index,[2]; [8],0 (inactive)
O=C[C@H](O)[C@H](O)[C@@H](O)CO [L-Lyxose],area under OmniLog respiration curve,[1]; [5],2670 ± 880
same,DuctApe activity index,[2]; [5],4.33 (active)
Nc1ccn([C@@H]2O[C@H](CO)[C@@H](O)[C@H]2OP(=O)(O)O)c(=O)n1 [Cytidine 2`-Monophosphate],area under OmniLog respiration curve,[1]; [6],9170 ± 640
same,DuctApe activity index,[2]; [6],8.67 (active)
OC[C@@H](O)[C@@H](O)CO [i-Erythritol],area under OmniLog respiration curve,[1]; [5],4.72
same,DuctApe activity index,[2]; [5],0 (inactive)
NCCOP(=O)(O)O [O-Phosphoryl-Ethanolamine],area under OmniLog respiration curve,[1]; [6],8740 ± 290
same,DuctApe activity index,[2]; [6],8.67 (active)
NCC(=O)N[C@@H](CC(=O)O)C(=O)O,area under OmniLog respiration curve,[1]; [3],8800 ± 750
same,DuctApe activity index,[2]; [3],8.67 (active)
NC(=O)NCCC[C@H](N)C(=O)O [L-Citrulline],area under OmniLog respiration curve,[1]; [4],1240 ± 540
same,DuctApe activity index,[2]; [4],2.33 (inactive)
N[C@@H]1[C@@H](O)[C@H](O)[C@@H](COP(=O)(O)O)O[C@@H]1O [D-Glucosamine-6-Phosphate],area under OmniLog respiration curve,[1]; [6],9120 ± 620
same,DuctApe activity index,[2]; [6],8.67 (active)
OCC1(O)OC[C@@H](O)[C@H](O)[C@@H]1O (stereo partly drawn) [D-Tagatose],area under OmniLog respiration curve,[1]; [5],6560 ± 520
same,DuctApe activity index,[2]; [5],7.33 (active)
O=c1ccn([C@@H]2O[C@H](CO)[C@@H](O)[C@H]2OP(=O)(O)O)c(=O)[nH]1 [Uridine 2`-Monophosphate],area under OmniLog respiration curve,[1]; [6],6560 ± 4400
same,DuctApe activity index,[2]; [6],7 (active)
O=C1O[C@@H]([C@H](O)CO)[C@H](O)[C@H]1O [D-Galactonic acid-g-Lactone],area under OmniLog respiration curve,[1]; [8],8410 ± 840
same,DuctApe activity index,[2]; [8],8.33 (active)
NCCCCCC(=O)O [e-Amino-N-Caproic acid],area under OmniLog respiration curve,[1]; [4],1240 ± 1000
same,DuctApe activity index,[2]; [4],2.33 (inactive)
O=C(O)Cc1cccc(O)c1 [m-Hydroxyphenyl Acetic acid],area under OmniLog respiration curve,[1]; [8],114 ± 120
same,DuctApe activity index,[2]; [8],0.667 (inactive)
